Test results published in PubChem BioAssay (NCI).
This is part of a sample that, as a whole, favours compounds with a hit. Of some 79,000 tested, about 15% had one in any assay. The source made the active and inactive calls. No stated cut-off is given here; in the data, active means growth inhibition above about 70%; inactive means the rest. Where a SMILES comes first, the peptide text is derived from it.

Experiments:
[1] = NCI Yeast Anticancer Drug Screen. Data for the rad50 strain (AID 155);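 further: 0% = growth of vehicle-only cultures of the same strain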; settings: S. cerevisiae rad50 strain growth inhibition; at 50.0 µM; active compounds read high
Outline: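 Growth of the mutant yeast was measured after compound exposure and referenced to vehicle-treated cultures.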

[2] = NCI Yeast Anticancer Drug Screen. Data for the mec2-1 strain (AID 157); settings: S. cerevisiae mec2-1 strain, at 50.0 µM, active compounds read high
Outline: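 Strain: mec2-1 (DNA repair/cell cycle alteration). Compound exposure, then growth measured; inhibition expressed relative to vehicle.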

[3] = NCI Yeast Anticancer Drug Screen. Data for the sgs1 mgt1 strain (AID 161);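 further: 0% = growth of cultures given vehicle only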; settings: S. cerevisiae sgs1 mgt1 strain, at 50.0 µM, active compounds read high
Outline: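 Genetically altered yeast, compound exposure, growth inhibition relative to vehicle.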

[4] = NCI Yeast Anticancer Drug Screen. Data for the cln2 rad14 strain (AID 165);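 further: 0% = growth equal to vehicle treated cultures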; settings: S. cerevisiae cln2 rad14 strain, at 50.0 µM, active compounds read high
Outline: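 Compounds are applied to the cln2 rad14 yeast strain, and growth is then compared with that of vehicle-treated cultures to give inhibition.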

[5] = NCI Yeast Anticancer Drug Screen. Data for the bub3 strain (AID 167); settings: S. cerevisiae bub3 mutant strain, at 50.0 µM, active compounds read high
Outline: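 Whole-cell yeast assay. The mutant strain was incubated with compounds, and growth inhibition was determined by comparison with vehicle-treated cells.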

[6] = NCI Yeast Anticancer Drug Screen. Data for the mlh1 rad18 strain (AID 175); settings: S. cerevisiae mlh1 rad18 strain growth inhibition; at 50.0 µM; active compounds read high
Outline: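 Read-out is yeast growth inhibition, calculated against vehicle-only controls. The compound was applied to a strain engineered with DNA damage repair alterations.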

Measured: growth inhibition

c1ccc(CSCCc2ccncc2)cc1
inactive: [1] 16.4% | [2] -13.6% | [3] -21.1% | [4] -3.2% | [5] -3.55% | [6] 20.2%

Clc1ccc(CSc2cnnc3c(Br)cccc23)c(Cl)c1
inactive: [1] -5.3% | [2] -11.5% | [3] -10.8% | [4] -39.2% | [5] 1.8% | [6] 0.85%

CCOC(=O)CCCCCSc1n[nH]c(=O)[nH]c1=O
inactive: [1] -7.5% | [2] -11% | [3] -21.9% | [4] 5.75% | [5] 6.15% | [6] -4.2%

CC(C)COS(=O)(=O)O
inactive: [1] 19.2% | [2] 6.65% | [3] 20% | [4] 24.9% | [5] 15.2% | [6] 27.1%

[Fe+2].[Fe+2].c1ccc2c(c1)-c1nc-2nc2[n-]c(nc3nc(nc4[n-]c(n1)c1ccccc41)-c1ccccc1-3)c1cc3c4nc5nc(nc6[n-]c(nc7nc(nc([n-]4)c3cc21)-c1ccccc1-7)c1ccccc61)-c1ccccc1-5
inactive: [1] -5.95% | [2] -18.9% | [3] -14.2% | [4] -23% | [5] 6.75% | [6] 2.35%

COc1ccc(CCN2C(CC(=O)c3ccccc3)CCCC2CC(=O)c2ccccc2)cc1 (centres undefined)
inactive: [1] -29.6% | [2] -29.1% | [3] -23.8% | [4] -0.8% | [5] -17.5% | [6] -18.7%

CCc1c(C)[nH]c(C2=NCCC2)c1C
inactive: [1] -10.6% | [2] -9.6% | [3] -17.8% | [4] -1.6% | [5] -13.4% | [6] -25.1%

CCOC(=O)NN1C(=O)c2cccc3c([N+](=O)[O-])ccc(c23)C1=O
active: [1] 86.2% | [3] 93.5% | [4] 88.4% | [5] 78.3% | [6] 85.8%
inactive: [2] 61.9%

C/C(=N\N=C(/C)c1ccc(-c2ccccc2)cc1)c1ccc(-c2ccccc2)cc1
inactive: [1] 1.2% | [2] -27.8% | [3] 19.1% | [4] 2.2% | [5] 20.8% | [6] 13.3%

O=C(O)c1cccc(C(=O)c2ccccc2)c1
inactive: [1] 5.55% | [2] 6.15% | [3] 20.4% | [4] 4.4% | [5] -11.7% | [6] 0.7%

CCC(CC)C(=O)OCCOCCOC
inactive: [1] 30.2% | [2] 11.8% | [3] 14.9% | [4] 7.9% | [5] 23.6% | [6] 36.9%

CC1CC2C3(C1)CC(C(=O)OC3=O)C2(C)C (centres undefined)
inactive: [1] -3.4% | [2] -11.4% | [3] -7.35% | [4] -37.4% | [5] -2.1% | [6] 23.4%

CC(C)(C)NC(=O)C12C3C4C1C1C2C3C41C(=O)NC(C)(C)C (centres undefined)
inactive: [1] -19.3% | [2] -9% | [3] -15.9% | [4] -39.7% | [5] -26.1% | [6] -19.5%

COC(=O)CCSc1ccccc1
inactive: [1] 0.55% | [2] -12% | [3] 5.45% | [4] 6.7% | [5] -15.1% | [6] -7.6%

CC(=O)OCC(OC(C)=O)C1(O)CCC2C3CCC4=CC(=O)CCC4(C)C3CCC21C (centres undefined)
active: [1] 98.4% | [2] 99% | [3] 98.5% | [4] 97.8% | [5] 98.3% | [6] 98.3%

Cc1cccc(C=NC23CC4CC(CC(C4)C2)C3)c1
inactive: [1] -30.4% | [2] -40.5% | [3] -40.5% | [4] -30.7% | [5] -44.9% | [6] -43.3%

C1=CC2C3CSCC3C1C1CC21 (centres undefined)
inactive: [1] 7.95% | [2] -7.85% | [3] -4.4% | [4] -35.1% | [5] -17% | [6] -3.05%

COC(=O)C(Cc1c[nH]c2ccccc12)NC(=O)c1ccccc1NC(=O)OCc1ccccc1 (centres undefined)
inactive: [1] 5.85% | [2] -13.1% | [3] 9.15% | [4] -14.1% | [5] 15.1% | [6] 7.65%

CN(C)c1ccc(/C=N/NS(=O)(=O)c2ccc(N)cc2)cc1
inactive: [1] -4.4% | [2] -9.95% | [3] 18.8% | [4] -3.45% | [5] -32.2% | [6] -12.6%

CC1=CC(=O)c2c(C=O)c(O)c(O)c(C(C)C)c2C1=O
active: [1] 91% | [2] 93.4% | [3] 91.8% | [4] 91.1% | [5] 91.2% | [6] 90.8%

N#CC(OC(=O)c1cccc(C(=O)OC(C#N)(C(F)(F)F)C(F)(F)F)c1Sc1ccccc1)(C(F)(F)F)C(F)(F)F
inactive: [1] 27% | [2] 13.8% | [3] -10.1% | [4] -7.8% | [5] 7.55% | [6] -1.3%

COC(=O)c1ccc(C(=O)OC)c2nc3cc(C)ccc3nc12
inactive: [1] -39.1% | [2] -2.3% | [3] -16.2% | [4] 10.1% | [5] 8.65% | [6] 14.4%

O=C(O)/C=C(/CC(=O)O)c1ccc(O)cc1
inactive: [1] -14.9% | [2] -21.7% | [3] -9.9% | [4] -4.55% | [5] -18.6% | [6] -14.3%

CC(C)(C)c1ccc(C(C)(C)C)c(=O)[nH]1
inactive: [1] -32.1% | [2] -19.1% | [3] -12.3% | [4] -41.5% | [5] -6.1% | [6] 5.65%

COC(=O)C(NC(=O)C(NC(=O)C(N)C(C)C)C(C)C)C(C)C (stereo not drawn) (H-Val-Val-Val-OMe; configuration not given here)
inactive: [1] 5.3% | [2] 20.6% | [3] 5.4% | [4] -11.7% | [5] -3.4% | [6] -9.5%

c1cc(-c2cc(-c3cc(-c4ccncc4)n[nH]3)[nH]n2)ccn1
inactive: [1] 9.45% | [2] -2.6% | [3] 8.45% | [4] 3.3% | [5] -13.8% | [6] 4.6%

CC(C1=CC=C2[C@@H]3CCC4CC(N(C)C)CC[C@]4(C)C3CC[C@]12C)N(C)C=O (some centres undefined)
inactive: [1] 6.8% | [2] 8.6% | [3] -16.2% | [4] 6.35% | [5] 4.45% | [6] 1.65%

CC(C)(C)C(=O)CN
inactive: [1] -19.4% | [2] -10.1% | [3] -9.55% | [4] -71% | [5] 11% | [6] -2.65%

CC(=O)Oc1cccc(OC(=O)Nc2ccc(C)c(NC(=O)Oc3cccc(OC(C)=O)c3)c2)c1
inactive: [1] 26.2% | [2] 22.6% | [3] 9.75% | [4] 19.3% | [5] -0.4% | [6] 34.5%

O=C(Nc1ccc(Cl)cc1)Nc1nnc(-c2ccccc2Br)o1
inactive: [1] 15.6% | [2] 18.6% | [3] 19.2% | [4] -15.4% | [5] -22.6% | [6] 8.3%

O=C1CN(c2cccc(Cl)c2)C(=O)CN1CCN1CC(=O)N(c2cccc(Cl)c2)CC1=O
inactive: [1] -35.2% | [2] -11.7% | [3] -19.6% | [4] -7.8% | [5] -37.5% | [6] -32.2%

C#CCOC(=O)C(N)CC(N)=O (centres undefined)
inactive: [1] -13.8% | [2] -21.9% | [3] -40.6% | [4] -11.8% | [5] -26.6% | [6] -17.2%

Cc1nc(N)c(N2CCN(S(=O)(=O)N(Cc3ccccc3)Cc3ccccc3)CC2)c(=O)[nH]1
inactive: [1] -10.9% | [2] 2.3% | [3] 2.95% | [4] -11.9% | [5] 14.9% | [6] 3.95%

CC(C(=O)c1ccccc1)N(C)c1ccccc1 (centres undefined)
inactive: [1] 12.7% | [2] -5.35% | [3] -3.1% | [4] -36.8% | [5] -26% | [6] -1.65%

CCCO[C@@H]1[C@@H](OC(C)=O)[C@@H](OC(C)=O)C(C)(C)/C=C/[C@H](C)C(=O)[C@@]2(OC(C)=O)C[C@@](C)(OC(C)=O)[C@H](OC(C)=O)[C@@H]2[C@H]2OC(=O)CC[C@@]12OC(=O)c1ccccc1
inactive: [1] -14.7% | [2] -24.2% | [3] -56.5% | [4] -16.1% | [5] -48.8% | [6] -29.1%

CCCCCCCC/C=C/CCCCCCCCCCCC(=O)O
inactive: [1] -7.6% | [2] -39.2% | [3] -1.45% | [4] -46.5% | [5] -8.9% | [6] 2.35%

COC(=O)C1(C(=O)Nc2ccccc2)N=N1
inactive: [1] 13.7% | [2] 7.55% | [3] 2.5% | [4] 3.35% | [5] -4.45% | [6] 8.15%

CSc1nc(N)n2nc(C3CC3)cc2n1
inactive: [1] 5.5% | [2] -10.8% | [3] 16.1% | [4] 21.4% | [5] 15.9% | [6] 3.4%

Cc1nc(N)sc1C
inactive: [1] 12.7% | [2] -26.9% | [3] 16.6% | [4] 7.7% | [5] 25.6% | [6] 26.2%
